CCHF vOTU inh = CCHFV vOTU protease inhibitors, primary screen, biochemical, Pep-AMC substrate, fluorescence; inhibition, % at 11.5 µM; 370,000 compounds, 0.55% hits; AID 651958, 2012; in the data active means inhibition above about 30%; further: 0% = vehicle wells with enzyme and 100% = no enzyme wells
RecA intein inh = Mtb RecA intein splicing inhibitors, primary screen, biochemical, fluorescence, HTS | Protein RecA (Mycobacterium tuberculosis (strain ATCC 25618 / H37Rv)), P9WHJ3 | cell-free RecA intein splicing | inhibition, % (concentration not given with the values) | 290,000 compounds, 0.75% hits; in the data active means inhibition above about 30%; inconclusive means no clear call, values can overlap the other calls;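 further: 0% = vehicle wells and 100% = reference inhibitor control wells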
UGM FP inh = M. tuberculosis UGM enzyme inhibitors, primary screen, biochemical, fluorescence polarization, single point; inhibition, % at 10 µM; 320,000 compounds, 0.06% hits; UDP-galactopyranose mutase (Mycobacterium tuberculosis (strain ATCC 25618 / H37Rv)), …; purified UGM, fluorescence polarization probe displacement; in the data active means inhibition above about 10%, passing the limit was not always enough; inconclusive means no clear call, values can overlap the other calls
Target sequence (P9WIQ1 whole entry, looked up): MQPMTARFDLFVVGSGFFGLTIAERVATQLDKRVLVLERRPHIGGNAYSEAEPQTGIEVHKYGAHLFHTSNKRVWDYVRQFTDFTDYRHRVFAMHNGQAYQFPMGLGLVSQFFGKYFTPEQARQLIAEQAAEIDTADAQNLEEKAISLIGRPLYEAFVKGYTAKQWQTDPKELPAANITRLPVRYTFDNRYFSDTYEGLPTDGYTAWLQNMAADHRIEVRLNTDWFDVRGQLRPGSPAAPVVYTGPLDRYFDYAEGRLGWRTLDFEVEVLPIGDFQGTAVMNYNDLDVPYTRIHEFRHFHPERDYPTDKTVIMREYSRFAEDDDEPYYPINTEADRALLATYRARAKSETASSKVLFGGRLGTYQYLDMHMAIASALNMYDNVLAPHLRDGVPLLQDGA
Rv3671c protease = Rv3671c serine protease inhibitors, primary screen, biochemical, fluorescence polarization, M. tuberculosis H37Rv; P9WHR9; inhibition, % at 5.96 µM; 320,000 compounds, 0.048% hits; AID 2606, 2010; in the data active means inhibition above about 38%;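 further: extracellular domain of Rv3671c used as enzyme; 0% = enzyme with DMSO and 100% = no enzyme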
Mtb bLac sens = beta-lactam sensitization of Mtb H37Rv, H37Rv; M. tuberculosis H37Rv growth with meropenem, percent inhibition; inhibition, % at 25 µM; 330,000 compounds, 0.27% hits; AID 434955, 2010;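 further: growth measured after seven days incubation then overnight dye step; 0% = bacteria only wells and 100% = bacteria with antibiotic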
GFP chromo cs = counter-screen: blocks GFP chromophore formation, dose response, counter-screen, biochemical, fluorescence, homogeneous | EC50, µM | cell-free GFP chromophore formation | shares compounds with RecA intein inh | 2,100 compounds, 83% hits
Active calls of the source: *; i = inactive; ? = inconclusive; nt = no result given. A selection: hits, their analogues and other compounds. The true share with any hit is near 1.2%. Unless noted, how the calls were made is not given here.

SMILES	CCHF vOTU inh	RecA intein inh	UGM FP inh	Rv3671c protease	Mtb bLac sens	GFP chromo cs
CCCC(=O)OCCNc1cc(SCc2ccco2)c2nonc2c1[N+](=O)[O-]	9.9	79.1*	3.1	-17.8	100.1	8.57*
CCc1nnn2c1Cn1c3ccccc3c(=O)n1[C@@H](C)C2	-19.6	nt	nt	nt	nt	nt
COc1ccc(/C(=N/OC(C)=O)c2nccc3cc(OC)c(OC)cc23)cc1OC	-3.3	30.9*	1.7	1.3	-4.7	>38
CCNC(=O)c1ccccc1-c1nc(-c2ccccc2)no1	11.8	30.1*	2.5	4.2	2.4	>38
CC(=O)Nc1ccc(OC(=O)c2ccco2)cc1	29.4	32.7*	0.2	9.5	1.3	>38
CN(C)c1ccc(N=C/C=C2\N(C)c3ccccc3C2(C)C)cc1	21.7	-1.3	-10.1	-9.4	13.4	nt
CCCSc1cc(NCCOC(=O)CCC)c([N+](=O)[O-])c2nonc12	11.2	60.3*	1.2	9.3	100.1	9.9*
CC(C)(C)NC(=O)C(c1ccc(O)cc1)N(Cc1ccco1)C(=O)CCC(=O)Nc1ccccn1 (stereo unspecified)	-14.9	-0.5	0.4	-7.2	2.7	nt
O=c1cc(-c2ccc(F)cc2)[nH][nH]1	-2.9	98.2*	-0.3	-166.2	5.1	2.32*
CC(C)(C)NC(=O)C(c1ccc(Cl)cc1)N(Cc1ccco1)C(=O)CCl (stereo unspecified)	12.0	69.2*	-1.4	4.0	2.4	21.9*
CN1CC[C@@]2(C)c3cc(O)ccc3N(C)C2O1 (stereo partly specified)	nt	8.1	-2.1	-89.1	8.4	nt
CS(=O)(=O)c1ccc(C(=O)OCC(=O)NC23CC4CC(CC(C4)C2)C3)cc1[N+](=O)[O-]	10.3	32.1*	2.4	-79.3	-0.8	>38
Nc1cccc2c1C(=O)N(Cc1cccc(Cl)c1)C2=O	-3.2	i	1.3	-8.0	8.1	nt
CCN(C(=O)c1cccc2c1-c1ccccc1C2=O)c1ccccc1	1.6	nt	nt	nt	nt	nt
Cc1cc(C(=O)CCl)c(C)n1CCc1ccc(Cl)cc1	-1.3	61.8*	0.4	1.5	99.5	21.2*
CC(C)(C)OC(=O)NCCc1nnc(S(=O)(=O)Cc2ccc(Cl)cc2Cl)o1	8.9	85.2*	0.6	-0.9	3.5	>38
CCOC(=O)c1cnc(-n2[nH]c(C)c(Cc3ccccc3)c2=O)[nH]c1=O	2.2	33.0*	0.6	4.8	2.8	33.6*
O=C(C(=C1N(Cc2ccc(Cl)nc2)CCN1Cc1ccc(Cl)nc1)[N+](=O)[O-])C(Cl)Cl	-14.0	76.3*	-3.9	2.3	-6.0	6.48*
CCN1Cc2c(/C=C/c3ccccc3)nc3ccc(OC)cc3c2N(c2cccc(Cl)c2)C1	3.9	34.4*	4.2	-43.8	90.4	23.4*
O=c1cc(-c2ccc(C3CCCCC3)cc2)[nH][nH]1	3.1	76.2*	-1.2	-7.0	3.3	1.89*
O=[N+]([O-])c1cc(S(=O)(=O)C(F)(F)F)ccc1Sc1nc2ccccc2s1	2.4	84.6*	-1.9	-2.1	99.4	0.253*
COc1cccc2c1C(=O)c1c(O)c3c(c(O)c1C2=O)C[C@@](O)(C(C)=O)C[C@@H]3O[C@H]1C[C@H](N)[C@H](O)[C@H](C)O1	7.7	nt	nt	nt	nt	nt
COc1ccc(C(=O)Nc2cccc(OC(=O)c3ccco3)c2)cc1	19.1	19.8	0.7	-2.9	-5.6	nt
COc1ccccc1NC(=O)OC1CCC12CCCCC2 (stereo unspecified)	2.1	nt	nt	nt	nt	nt
O=C(NCc1cccnc1)/C(=C\c1ccc(-c2ccc(Br)cc2)o1)S(=O)(=O)c1ccccc1	6.7	51.4*	0.3	-43.8	94.6	29.4*
SMILES	CCHF vOTU inh	RecA intein inh	UGM FP inh	Rv3671c protease	Mtb bLac sens	GFP chromo cs
CCC(=O)OCCNc1cc(Sc2nc3ccccc3s2)c2nonc2c1[N+](=O)[O-]	22.0	50.0*	0.5	1.4	96.6	4.24*
COc1cc(C(c2c(C)[nH][nH]c2=O)c2c(C)[nH][nH]c2=O)cc(Br)c1OC	-6.3	99.2*	0.8	-11.7	-12.9	0.633*
Cc1cc(NS(=O)(=O)C2CCN(C(=O)Cc3ccc(Cl)c(Cl)c3)CC2)no1	0.7	nt	nt	nt	nt	nt
Cc1ccccc1[N+](=O)[O-]	-3.4	nt	0.7	-5.8	-0.5	nt
O=C1c2ccccc2-n2c1nc1ccccc1c2=O	2.5	71.3*	-0.9	-6.7	98.5	1.32*
Cc1oc2c(cc(NS(=O)(=O)c3ccc(Cl)cc3)c3ccccc32)c1C(=O)O	0.6	4.9	-0.1	nt	1.1	nt
C#CCNC(=O)C[C@H]1C(=O)N(CCc2ccc(Cl)cc2)C2=CCCC[C@@]21C(=O)OCC	9.4	nt	nt	nt	nt	nt
COC(=O)C1=C(C)NC(=S)NC1c1ccc(OC(=O)c2ccco2)cc1 (stereo unspecified)	-3.4	31.0*	-0.7	13.1	-6.5	>38
CC(=O)Nc1cc(OC(=O)c2ccco2)cc(OC(=O)c2ccco2)c1	-0.6	53.6*	0.8	13.5	-0.6	7.42*
CCOc1ccccc1NC(=O)Nc1ccc2c(c1)OCO2	-2.8	-2.5	1.6	-3.7	3.8	nt
COc1ccc(OCC(C)CN2CCC(C(O)(c3ccccc3)c3ccccc3)CC2)cc1 (stereo unspecified)	8.0	nt	nt	nt	nt	nt
COc1ccc(C(=O)/C=C/Sc2nc3ccccc3o2)cc1	-12.3	45.8*	-1.9	-16.7	98.2	>38
O=C(Nc1ccc(N2CCOCC2)cc1)Nc1ccc2nsnc2c1	-8.0	54.3*	-0.7	5.3	-3.5	>38
O=C(CCl)N(c1ccc(Cl)cc1)c1c[nH]c2ccccc12	5.6	40.4*	-0.4	3.9	99.4	2.24*
O=S(=O)(c1ccc(Cl)c(Cl)c1)c1snnc1-c1ccccc1	nt	80.4*	nt	nt	nt	1.35*
O=C(NC(=S)Nc1ccccc1N1CCCCC1)c1ccccc1	4.5	14.8	0.3	0.2	71.3	nt
C=CCN1[C@@H](Cc2ccccc2)COc2cccc(F)c2S1(=O)=O	1.0	nt	nt	nt	nt	nt
CCCCN1C[C@@H](COCc2ccccc2)Oc2cc(F)ccc2S1(=O)=O	1.7	nt	nt	nt	nt	nt
Cc1nc2ccc(NC(=O)c3ccco3)cc2nc1C	0.0	0.2	-0.4	-1.7	-3.2	nt
CC[n+]1ccc2cc(OC)c(OC)cc2c1Cc1ccc(OC)c(OC)c1	nt	50.6*	2.1	-8.5	-5.2	>38
O=C1CCN(S(=O)(=O)c2ccccc2)N1	-25.4	43.4*	3.3	-8.9	-0.8	32.8*
O=C(Cc1ccc(Cl)cc1)NCCc1c[nH]c2ccccc12	-13.7	1.5	-1.3	-1.3	-2.0	nt
N#CC1(C#N)CC(C=O)=C(N)C1(C#N)CC(=O)C12CC3CC(CC(C3)C1)C2 (stereo unspecified)	-9.6	41.1*	1.1	-15.0	-5.9	19.2*
COc1ccc(-n2c(Cc3cccs3)nnc2SCC(=O)Nc2cccc3ccccc23)cc1	2.1	nt	nt	nt	nt	nt
C/C(=N\NC(=O)c1ccncc1)c1cc2ccccc2oc1=O	-12.1	93.3*	0.7	2.1	99.7	15*
Cc1cc(C)n(-c2ccc([N+](=O)[O-])cc2)n1	-9.9	42.5*	-3.8	-13.2	-4.8	>38
O=C(O)c1cccc(Cn2c(Cl)c(/C=N/Nc3ccccc3)sc2=O)c1	nt	30.4*	-2.5	-6.7	67.7	>38
O=C1C(Cl)=C(N2CCCCCC2)C(=O)N1c1ccccc1	13.0	36.0*	1.5	-2.1	-2.6	27.9*
CCCCCCCCCC[N+](C)(C)CC/C=C1/c2ccccc2Sc2ccc(Cl)cc21	nt	69.4*	-3.2	14.4	100.1	12*
